Results published in PubChem BioAssay (EPA / NIEHS).
Inconclusive results are not listed. Active and inactive are the calls of the source. Rule for the calls: active = hit-call score of the fitted dose curve at least 0.9, where 1 is the maximum; inconclusive = response in the unintended direction; inactive = score below 0.9.

Each compound was assayed against Muscarinic acetylcholine receptor M2 (Homo sapiens) (UniProt P08172) (assay: NVS_GPCR_hM2: NovaScreen (NVS) G Protein-Coupled Receptor Assay for human Muscarinic, M2 Receptor (AID 2283273)).
Chain of Muscarinic acetylcholine receptor M2 (Homo sapiens) (P08172 whole entry, looked up): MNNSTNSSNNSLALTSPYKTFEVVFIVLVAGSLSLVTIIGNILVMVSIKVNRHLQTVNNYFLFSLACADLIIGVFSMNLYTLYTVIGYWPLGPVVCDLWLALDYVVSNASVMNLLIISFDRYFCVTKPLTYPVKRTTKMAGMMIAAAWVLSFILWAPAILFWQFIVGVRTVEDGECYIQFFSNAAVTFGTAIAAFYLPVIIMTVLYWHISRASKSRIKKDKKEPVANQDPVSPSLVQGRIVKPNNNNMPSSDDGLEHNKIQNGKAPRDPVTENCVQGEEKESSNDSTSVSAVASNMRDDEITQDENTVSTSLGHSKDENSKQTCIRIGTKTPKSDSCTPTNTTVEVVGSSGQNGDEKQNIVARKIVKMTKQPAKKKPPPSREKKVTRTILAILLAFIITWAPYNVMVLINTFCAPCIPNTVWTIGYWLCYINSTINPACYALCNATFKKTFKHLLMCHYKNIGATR
Experimental: NVS_GPCR_hM2 is a biochemical, single-readout assay that uses extracted gene-proteins from CHO in a cell-free assay. Measurements were taken 1 hour after chemical dosing in a 96-well plate.NVS_GPCR_hM2 is one of one assay component(s) measured or calculated from the NVS_GPCR_hM2 assay. It is designed to make measurements of radioligand binding, a form of binding reporter, as detected with scintillation counting signals by Filter-based radiodetection technology.Data from the assay component NVS_GPCR_hM2 was analyzed into 1 assay endpoint. This assay endpoint, NVS_GPCR_hM2, was analyzed in the positive analysis fitting direction relative to DMSO as the negative control and baseline of activity. Using a type of binding reporter, loss-of-signal activity can be used to understand changes in the binding as they relate to the gene CHRM2. Furthermore, this assay endpoint can be referred to as a primary readout, because the performed assay has only produced 1 assay endpoint. To generalize the intended target to other relatable targets, this assay endpoint is annotated to the gpcr intended target family, where the subfamily is rhodopsin-like receptor.
Binding assays used specific radioligands (tritiated, iodinated) with non-radioactive competitive displacement ligands in agonist or antagonist protocols (as indicated) and various reference compounds and inhibitors to titrate specific binding to receptors and transporters. Most enzyme assays (CYPs, kinases, phosphatases, proteases, HDACs) used recombinant protein and specific substrates (fluorescence mostly, some colorimetric and radioactive) and inhibitors, followed by a biochemical separation of substrate and product. All assays for the biochemical HTS were initially run in duplicate at a single concentration (10 uM for CYP450 assays and 25 uM for all others). […] Each assay was run with positive and negative controls, and concurrent controls on every plate. […]

| SMILES | outcome |
| --- | --- |
| COc1ccc(C(c2ccc(OC)cc2)C(Cl)(Cl)Cl)cc1 | inactive |
| CNC(=S)S | inactive |
| COP(=S)(OC)Oc1nc(Cl)c(Cl)cc1Cl | inactive |
